Screens (PubChem BioAssay)
Rows were chosen to be rich in hits. Some 10% of all compounds tested hit in one or more screens of this group.
HP1b chromo inh – HP1-beta chromodomain-methylated histone interaction inhibition; AlphaScreen HP1-beta / biotin-H3K9me3 peptide binding; Potency, µM (top dose mostly 114 µM), inactives show at the top dose activity change, negative = inhibition, actives largely listed as inhibitors; actives 0.56% (n = 390,000); also: potency is read from the fitted curve at half-maximal effect; nearly all actives have a fitted effect of over 70% in size
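HP1-beta protein (50 nM final) preincubated 30 min at room temperature with biotinylated H3(1-18)K9me3 peptide (50 nM) in PBS pH 7.4, 0.01% Tween-20, then compound added for 30 min. AlphaScreen streptavidin donor/nickel chelate acceptor beads (10 ug/mL final), 30 min dark, luminescence read.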
CtBP-E1A inh – inhibitors of CtBP/E1A interaction; AlphaScreen GST-E1A/His-CtBP binding, 1536-well; hits give low values; AID 651724; actives 0.49% (n = 340,000); activity change, % (concentration not given with the values); in the data active = activity change below about -65%; inconclusive = mostly about -30% to -63%; also: % is scaled to controls: 0 for no effect and ±100 for the full control effect
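Steps: dispense buffer (Tris pH 8.0, NaCl 300 mM, TCEP 1 mM, BSA, Tween 20); add 5X protein mix (GST-E1A, His-CtBP, 125 nM each); pin 23 nL compound; 2 h at 37 °C, dark; add 5X beads (50 ug/mL); 1 h; read.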
JMJD2A Tudor – JMJD2A Tudor domain (human) inhibition | actives 4.4% (n = 390,000) | AlphaScreen JMJD2A-Tudor / H3K4me3 peptide binding | Potency, µM (titrated, usually from 114 µM), inactives show top-dose activity change, negative = inhibition, most hits filed as inhibitors; also: potency is read from the fitted curve at half-maximal effect; % is scaled to controls: 0 for no effect and ±100 for the full control effect; nearly all actives have a fitted effect of over 50% in size
BAZ2B block – inhibitors of human BAZ2B bromodomain. AID 504333. Potency, µM (top dose mostly 114 µM), without a hit: top-dose activity change, negative = inhibition, most hits filed as inhibitors. AlphaScreen BAZ2B-H3K14Ac peptide displacement. actives 4.4% (n = 360,000); also: potency is read from the fitted curve at half-maximal effect; % is scaled to controls: 0 for no effect and ±100 for the full control effect; nearly all actives have a fitted effect of over 60% in size
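AlphaScreen luminescence quantifies BAZ2B engagement of H3K14Ac peptide; the protein and biotinylated peptide are both at 50 nM final, buffer PBS pH 7.4 with 0.01% Tween-20, all steps at room temperature.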
G9a block – inhibitors of human histone lysine methyltransferase G9a. Q96KQ7. G9a H3K9 monomethylation, AlphaScreen, 2 h. Potency, µM (titrated, usually from 102 µM), for inactives: at the highest dose activity, negative = inhibition, most hits filed as inhibitors. actives 8.8% (n = 350,000); also: potency is read from the fitted curve at half-maximal effect; % is scaled to controls: 0 for no effect and ±100 for the full control effect; nearly all actives have a fitted effect of over 75% in size
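Methyltransferase reactions run at room temperature for 2 h (20 nM enzyme, 500 nM biotin-H3K9 peptide, 20 uM SAM) after a 15 min compound preincubation; product detected by AlphaScreen beads and anti-H3K9me1 antibody.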
Six1-Eya2 inh – Six1/Eya2 interaction inhibition; Q15475+O00167; AlphaScreen GST-Six1/His-Eya2 binding, biochemical; hits give low values; activity change, % (concentration not given with the values); actives 0.56% (n = 360,000); in the data active = activity change below about -65%; inconclusive = mostly about -30% to -63%; also: % is scaled to controls: 0 for no effect and ±100 for the full control effect
Target sequence (O00167 whole entry, looked up): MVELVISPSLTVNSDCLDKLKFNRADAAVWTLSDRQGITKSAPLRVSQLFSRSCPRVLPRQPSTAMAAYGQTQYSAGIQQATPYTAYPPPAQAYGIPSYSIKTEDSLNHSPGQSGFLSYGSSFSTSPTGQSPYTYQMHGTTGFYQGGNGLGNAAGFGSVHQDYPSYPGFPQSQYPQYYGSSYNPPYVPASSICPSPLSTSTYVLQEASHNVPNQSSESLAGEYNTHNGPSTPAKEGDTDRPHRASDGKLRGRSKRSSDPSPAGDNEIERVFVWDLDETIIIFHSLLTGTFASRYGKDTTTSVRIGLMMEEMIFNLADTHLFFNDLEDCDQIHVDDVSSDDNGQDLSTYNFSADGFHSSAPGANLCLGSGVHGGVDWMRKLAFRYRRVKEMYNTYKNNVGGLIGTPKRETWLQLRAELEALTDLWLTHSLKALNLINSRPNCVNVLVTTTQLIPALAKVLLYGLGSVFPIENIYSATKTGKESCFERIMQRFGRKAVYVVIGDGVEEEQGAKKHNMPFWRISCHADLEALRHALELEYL
Target sequence (Q15475 whole entry, looked up): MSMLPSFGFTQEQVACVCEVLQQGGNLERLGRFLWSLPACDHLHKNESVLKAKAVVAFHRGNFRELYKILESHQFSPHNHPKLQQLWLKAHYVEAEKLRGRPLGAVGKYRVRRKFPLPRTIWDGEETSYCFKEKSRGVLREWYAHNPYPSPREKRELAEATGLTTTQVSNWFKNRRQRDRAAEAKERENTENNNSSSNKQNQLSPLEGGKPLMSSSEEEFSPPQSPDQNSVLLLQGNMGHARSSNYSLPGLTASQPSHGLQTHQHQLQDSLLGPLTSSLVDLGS
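AlphaScreen luminescence read after one hour at 37 °C in darkness. Pin-transferred compounds met GST-Six1 and His-Eya2 protein (5X stock 250 nM/500 nM) plus glutathione donor and Ni-chelate acceptor beads (5X, 50 ug/mL).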
* = called active by the depositor; [ ] = another dose, or the depositor's remark. Unless noted, calls follow the shape of the dose curve; as a rule, active = well fitted inhibition curve with a large enough effect; inconclusive = small, poorly fitted or top-dose-only effect; inactive = no such curve, though single readings can be large or run the other way.

How did Nc1ccc(C(=O)Nc2ccc3cc(S(=O)(=O)O)ccc3c2)cc1 do in these assays?
HP1b chromo inh: 21%; CtBP-E1A inh: inconclusive; JMJD2A Tudor: -3%; Six1-Eya2 inh: inconclusive

Results for Cc1ccccc1CNC(=O)Nc1cccs1 ?
HP1b chromo inh: inconclusive; CtBP-E1A inh: -3; JMJD2A Tudor: -24%; BAZ2B block: -28%; G9a block: 7.1µM*; Six1-Eya2 inh: -4

Results for CC(C)OC(=O)c1nn2c(C(F)(F)F)cc(-c3ccc(Br)o3)nc2c1Br ?
HP1b chromo inh: 10%; CtBP-E1A inh: -19; JMJD2A Tudor: -22%; BAZ2B block: -4%; G9a block: 35µM*; Six1-Eya2 inh: -16

What do the screens show for `O=C1C2C3C=CC(C4CC34)C2C(=O)N1c1cccc2ccccc12` (stereo not given)?
HP1b chromo inh: 37%; CtBP-E1A inh: 2; JMJD2A Tudor: -15%; BAZ2B block: -1%; Six1-Eya2 inh: 5

What do the screens show for `C#CCOCCOCCOCCNc1nc(N2CCN(C(=O)[C@H](CCC(=O)O)n3cc(C(N)[C@H](C)CC)nn3)CC2)nc(N2CCN(C(=O)[C@H](Cc3cc4ccccc4[nH]3)n3cc(C(N)[C@H](C)CC)nn3)CC2)n1` (stereo not given in full)?
BAZ2B block: 50µM*; G9a block: -8%[12.7 µM]

How did CCOC(=O)/C(=N/Nc1ccc(OC)cc1)N1CCCc2ccccc21 do in these assays?
HP1b chromo inh: 71µM*; CtBP-E1A inh: -16; JMJD2A Tudor: inconclusive; BAZ2B block: 28µM*; G9a block: 22µM*; Six1-Eya2 inh: inconclusive

How did COC(=O)C1=C(C(=O)OC)[C@@H]2N(C)c3ccc(OC)cc3[C@@]23C[C@@H](C(=O)OC)N(C(=O)C2CCC2)C3=N1 do in these assays?
HP1b chromo inh: inconclusive; CtBP-E1A inh: inconclusive; JMJD2A Tudor: 25µM*; BAZ2B block: 11µM*; G9a block: inconclusive; Six1-Eya2 inh: inconclusive

What do the screens show for `CS(=O)(=O)N1CCC2(CC1)CN(C(=O)Nc1cccc(C#N)c1)C2`?
G9a block: -7%[12.7 µM]

What do the screens show for `COc1ccc(/C=c2\s/c(=C/C(=O)c3ccc(C)cc3)[nH]c2=O)c(OC)c1`?
HP1b chromo inh: 8%; CtBP-E1A inh: 2; JMJD2A Tudor: -16%; BAZ2B block: -3%; G9a block: -15%; Six1-Eya2 inh: 3

Results for CSc1nc2ncnc(N)c2[nH]1 ?
HP1b chromo inh: 7%; CtBP-E1A inh: -2; JMJD2A Tudor: 79µM*; BAZ2B block: -27%; G9a block: 45µM*; Six1-Eya2 inh: -15

What do the screens show for `C=CCn1c(SCCN)nnc1-c1cccc(S(=O)(=O)N2CCOCC2)c1`?
HP1b chromo inh: 22%; CtBP-E1A inh: -2; JMJD2A Tudor: 14µM*; Six1-Eya2 inh: -7

Results for CCCCC(CCc1ccccn1)C(=O)c1ccccc1 (stereo not given) ?
HP1b chromo inh: 30%; CtBP-E1A inh: 32; JMJD2A Tudor: 22%; Six1-Eya2 inh: 19

Results for Cc1c(C(=O)OC(C)C)sc(N)c1C(=O)OC(C)C ?
HP1b chromo inh: 19%; CtBP-E1A inh: -8; JMJD2A Tudor: -3%; BAZ2B block: 4%; G9a block: inconclusive; Six1-Eya2 inh: 7

What do the screens show for `CC1(C)CC(=O)C/C(=N/NC(=O)COc2ccc3ccccc3c2Br)C1`?
HP1b chromo inh: 25%; CtBP-E1A inh: -4; JMJD2A Tudor: inconclusive; BAZ2B block: -24%; Six1-Eya2 inh: -5

How did CCOC(=O)c1c(C)[nH]c(C(=O)CSc2nnc(Nc3ccccc3F)s2)c1C do in these assays?
HP1b chromo inh: 18%; CtBP-E1A inh: 1; JMJD2A Tudor: -24%; BAZ2B block: -37%; G9a block: 18µM*; Six1-Eya2 inh: 1

How did COc1ccc(S(=O)(=O)NCCN2CCOCC2)c(C)c1C do in these assays?
HP1b chromo inh: 71%; CtBP-E1A inh: 2; JMJD2A Tudor: -2%; BAZ2B block: 3%; G9a block: 21%[59 µM]; Six1-Eya2 inh: -1

What do the screens show for `N#Cc1c(NC(=O)c2ccc(Cn3cc(Br)cn3)o2)sc2c1CCCCCC2`?
HP1b chromo inh: -2%; CtBP-E1A inh: 13; JMJD2A Tudor: -17%; BAZ2B block: -26%; G9a block: 11µM*; Six1-Eya2 inh: 1

What do the screens show for `COc1ccc(N2CCN(C(=O)CN(c3ccccc3)S(=O)(=O)c3ccc(OC)cc3)CC2)cc1`?
HP1b chromo inh: inconclusive; CtBP-E1A inh: 1; JMJD2A Tudor: 56µM*; BAZ2B block: inconclusive; G9a block: 10µM*; Six1-Eya2 inh: 1

Results for CCNC(=S)NNC(=O)c1cc(-c2ccccc2C)nc2ccccc12 ?
HP1b chromo inh: 8%; CtBP-E1A inh: -1; JMJD2A Tudor: -33%; BAZ2B block: -3%[57.1 µM]; G9a block: inconclusive; Six1-Eya2 inh: -4

What do the screens show for `CCCn1c(SCC(=O)N2CCCCC2)nnc1C(C)C`?
HP1b chromo inh: inconclusive; CtBP-E1A inh: 0; JMJD2A Tudor: 25µM*; BAZ2B block: -2%; Six1-Eya2 inh: 6

What do the screens show for `Cc1cc(-c2ccc(/C=N/n3cnnc3)o2)c(C)c([N+](=O)[O-])c1`?
HP1b chromo inh: -9%; CtBP-E1A inh: -20; JMJD2A Tudor: inconclusive; BAZ2B block: -37%; G9a block: 40µM*; Six1-Eya2 inh: inconclusive

Results for Cc1nnc(NC(=O)CC(NC(=O)C(F)(F)F)c2ccccc2)s1 (stereo not given) ?
HP1b chromo inh: -1%; CtBP-E1A inh: -21; JMJD2A Tudor: -17%; BAZ2B block: -3%; G9a block: 40µM*; Six1-Eya2 inh: -17

Results for Cc1ccc(C)c(SCC(=O)Nc2cc(C)nn2-c2ccc(F)cc2)c1 ?
BAZ2B block: 7%; G9a block: 11µM*

How did COc1ccc(-n2c(SCC(=O)NCc3ccco3)nc3sc4c(c3c2=O)CCN(C)C4)cc1 do in these assays?
HP1b chromo inh: -2%; CtBP-E1A inh: -12; JMJD2A Tudor: -24%; BAZ2B block: -29%; G9a block: 79µM*; Six1-Eya2 inh: -11

How did COc1ccc2oc(C(=O)OCC(=O)N3CCN(S(=O)(=O)c4ccccc4)CC3)c(C)c2c1 do in these assays?
HP1b chromo inh: 20%; CtBP-E1A inh: -1; JMJD2A Tudor: -18%; BAZ2B block: 7%; G9a block: 50µM*; Six1-Eya2 inh: -10

Results for NS(=O)(=O)c1ccc(NC(=O)Nc2ccccc2)cc1 ?
HP1b chromo inh: 17%; CtBP-E1A inh: 0; JMJD2A Tudor: -11%; BAZ2B block: -4%; G9a block: -4%[59 µM]; Six1-Eya2 inh: 5
